Reference: PubChem BioAssay AID1159580 (chemical genetic matrix, 2015)
The campaign covered roughly 5,500 compounds. About 2,000 (36%) were called active. About 18% were inconclusive and are not listed. Cut-off read from the data, not from the text of the source: active = normalized growth mostly below about 0.91 (no sharp cut-off); inconclusive = no clear call, values can overlap the other calls; inactive = mostly above about 0.92. The list shows a part of the results.

Assay: chemical genetic growth profiling, strain panel (AID 1159580);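 note: tested at 20 µM; growth read once vehicle control cultures reached saturation at 30 °C; 1 = growth at the plate median or of vehicle wells; lower values mean less growth of the strain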
Conditions: growth OD
[1] = S. cerevisiae deletion strains, locus YAL013W, strain DEP1, active compounds read low
[2] = S. cerevisiae deletion strains, locus YBR229C, strain ROT2, active compounds read low
[3] = S. cerevisiae deletion strains, locus YDL101C, strain DUN1, active compounds read low
[4] = S. cerevisiae deletion strains, locus YDR150W, strain NUM1, active compounds read low
[5] = S. cerevisiae deletion strains, locus YEL061C, strain CIN8, active compounds read low
[6] = S. cerevisiae deletion strains, locus YGR078C, strain PAC10, active compounds read low
[7] = S. cerevisiae deletion strains, locus YHR030C, strain SLT2, active compounds read low
[8] = S. cerevisiae deletion strains, locus YHR087W, strain rtc3, active compounds read low
[9] = S. cerevisiae deletion strains, locus YJR043C, strain POL32, active compounds read low
[10] = S. cerevisiae deletion strains, locus YJR075W, strain HOC1, active compounds read low
[11] = S. cerevisiae deletion strains, locus YLR039C, strain RIC1, active compounds read low
[12] = S. cerevisiae deletion strains, locus YLR058C, strain SHM2 (second series), active compounds read low
[13] = S. cerevisiae deletion strains, locus YLR085C, strain ARP6, active compounds read low
[14] = S. cerevisiae deletion strains, locus YLR262C, strain YPT6, active compounds read low
[15] = S. cerevisiae deletion strains, locus YML094W, strain GIM5, active compounds read low
[16] = S. cerevisiae deletion strains, locus YMR219W, strain ESC1, active compounds read low
[17] = S. cerevisiae deletion strains, locus YMR263W, strain SAP30, active compounds read low
[18] = S. cerevisiae deletion strains, locus YNL128W, strain TEP1, active compounds read low
[19] = S. cerevisiae deletion strains, locus YNL153C, strain GIM3, active compounds read low
[20] = S. cerevisiae deletion strains, locus YNL298W, strain CLA4 (second series), active compounds read low
[21] = S. cerevisiae deletion strains, locus YNL322C, strain KRE1, active compounds read low
[22] = S. cerevisiae deletion strains, locus YNR030W, strain Alg12, active compounds read low
[23] = S. cerevisiae deletion strains, locus YPL055C, strain LGE1, active compounds read low
[24] = S. cerevisiae deletion strains, locus YPR135W, strain CTF4, active compounds read low
[25] = S. cerevisiae deletion strains, locus YPL241C, strain CIN2, active compounds read low
[26] = S. cerevisiae deletion strains, locus YAL040C, strain CLN3, active compounds read low
[27] = S. cerevisiae deletion strains, locus YCL061C, strain MRC1 (second series), active compounds read low
[28] = S. cerevisiae deletion strains, locus YER002W, strain NOP16, active compounds read low
[29] = S. cerevisiae deletion strains, locus YNL175C, strain NOP13, active compounds read low
[30] = S. cerevisiae deletion strains, locus YNL197C, strain WHI3, active compounds read low
[31] = S. cerevisiae deletion strains, locus YNL224C, strain SQS1, active compounds read low
[32] = S. cerevisiae deletion strains, locus YOR083W, strain WHI5 (second series), active compounds read low

Measured: normalized growth

COc1ccccc1C1CCN(C(=O)c2ccc(F)cc2)CC1
inactive: [1] 0.981 | [2] 0.986 | S. cerevisiae deletion strains, locus YCL061C, strain MRC1, active compounds read low 0.989 | [3] 0.994 | S. cerevisiae deletion strains, locus YDL134C, strain PPH21, active compounds read low 0.983 | [4] 0.988 | [5] 0.965 | [6] 0.982 | [7] 0.754 | [8] 1.01 | [9] 0.987 | [10] 1 | [11] 1.03 | [12] 0.981 | [13] 0.901 | [14] 1.01 | [15] 0.944 | [16] 0.976 | [17] 0.994 | [18] 0.986 | [19] 0.989 | [20] 0.982 | [21] 0.978 | [22] 0.967 | S. cerevisiae deletion strains, locus YOL006C, strain TOP1, active compounds read low 0.852 | [23] 0.926 | [24] 0.975

COc1ccccc1C1CCN(Cc2ccc3ccccc3c2)CC1
inactive: [1] 0.981 | [2] 0.965 | [3] 0.973 | [4] 1 | [5] 0.915 | [6] 0.986 | [8] 0.987 | [9] 1.01 | [10] 0.99 | [11] 0.98 | [12] 0.985 | [13] 0.91 | [14] 0.904 | [15] 0.885 | [16] 1 | [17] 1.01 | [19] 0.962 | [20] 0.888 | [21] 0.989 | [22] 0.963 | [23] 1.02 | [25] 0.911 | [24] 0.773
active: [7] 0.529 | S. cerevisiae strains, strain wild type, active compounds read low 0.885

COc1ccccc1N1CCN(CCCCNC(=O)c2ccc3ccccc3c2)CC1
inactive: [26] 0.951 | [27] 0.988 | S. cerevisiae deletion strains, locus YDR363W, strain ESC2, active compounds read low 1.03 | [28] 0.996 | [6] 0.981 | [17] 0.978 | S. cerevisiae deletion strains, locus YMR307W, strain GAS1, active compounds read low 0.995 | [29] 1.03 | [30] 1.01 | [31] 0.983 | [32] 1.06 | [23] 0.999

Nc1cc(Cl)c(NC2=NCCN2)c(Cl)c1
inactive: [26] 0.982 | [27] 1 | [28] 1 | S. cerevisiae deletion strains, locus YGR229C, strain SMI1, active compounds read low 1.01 | [10] 0.998 | [18] 1 | [19] 0.987 | [29] 1.02 | [30] 1 | [31] 1.02 | [32] 1.04 | [25] 1
